ATXN viability: cell viability loss in ATXN counter-screen; 400,000 compounds, 0.49% hits; AID 651635; Potency, µM (titrated, usually from 56.7 µM), usual class: cytotoxic; S2 cells (HEK-293 line with an ATXN2-luciferase reporter) viability, CellTiter-Fluor protease fluorescence, 24 h; also: nearly all actives have a fitted effect of over 40% in size
GLP1R inv ag: GLP-1 receptor (human) inverse agonism; P43220; HEK293 GLP-1R CRE-luciferase, luminescence, 24 h; GLP-1R form is constitutively active; Potency, µM (top dose mostly 38.3 µM), hits mostly inhibitors; 410,000 compounds, 1.6% hits; also: nearly all actives have a fitted effect of over 55% in size
Target sequence (P43220 whole entry, looked up): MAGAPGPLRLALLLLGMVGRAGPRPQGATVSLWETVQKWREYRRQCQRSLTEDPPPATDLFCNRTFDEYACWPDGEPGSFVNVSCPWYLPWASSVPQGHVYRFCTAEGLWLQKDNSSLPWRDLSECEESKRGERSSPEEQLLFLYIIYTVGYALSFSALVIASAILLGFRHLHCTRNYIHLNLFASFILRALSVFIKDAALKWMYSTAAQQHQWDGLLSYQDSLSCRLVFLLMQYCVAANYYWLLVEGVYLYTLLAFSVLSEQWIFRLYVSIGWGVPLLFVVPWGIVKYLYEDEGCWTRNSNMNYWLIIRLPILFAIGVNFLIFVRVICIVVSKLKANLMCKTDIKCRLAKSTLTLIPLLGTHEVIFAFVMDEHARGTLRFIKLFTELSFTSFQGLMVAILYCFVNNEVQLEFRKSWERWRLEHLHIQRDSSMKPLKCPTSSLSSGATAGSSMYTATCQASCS
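Stable HEK293 clone (constitutively active GLP-1R + cAMP-response luciferase); 200 cells/uL plated, 12 h pre-culture, compound 24 hr, 37 deg C/5% CO2; detection reagent 12 min RT; luminescence.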
HepG2 viability: kills HepG2 cells in TGF-b inhibitor counter-screen. HepG2 CAGA-GFP viability, ATP luminescence, 18 h. Potency, µM (top dose mostly 46.1 µM), most hits filed as cytotoxic. 410,000 compounds, 0.76% hits
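CellTiter-Glo luminescence gave cytotoxicity after 18 hours at 37 degrees C. The cells were HepG2 CAGA-GFP in 1% FBS DMEM, stimulated with 500 pg/mL TGF-beta after compound addition. %Activity was normalised to no-cell wells (complete cell-killing) and DMSO (no toxicity), and curves were fitted and classified.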
TGFb SMAD3 inh: blocks TGF-b signaling; HepG2 CAGA-GFP TGF-b/SMAD3 reporter, GFP fluorescence, 18 h; TGF-beta stimulated, 500 pg/mL final; Potency, µM (top dose mostly 46.1 µM), hits mostly inhibitors; 410,000 compounds, 1.2% hits; AID 588855; also: nearly all actives have a fitted effect of over 65% in size
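HEPG2 CAGA-GFP, 1000 cells/well; 2 h settle, 37 C; cpd via pin tool; TGF-b 500 pg/mL final; 18 h, 37 C; GFP imaging ex488/em500-530; %Activity normalised to -TGF-b and +DMSO controls; CRC fit, curve class.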
ATXN2 expr inh: ATXN2 expression inhibition | HEK-293 ATXN2-luciferase reporter, luminescence, 24 h | Potency, µM (top dose mostly 57 µM), usual class: inhibitors | 360,000 compounds, 0.72% hits | AID 1745845; also: nearly all actives have a fitted effect of over 55% in size
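qHTS (up to 57 uM final) was run with 24 h compound exposure of reporter cells at 37 °C. Each well was multiplexed: SteadyGlo luminescence measured ATXN2-luciferase expression after a fluorogenic Gly-Phe-AFC viability readout (25 uM final).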
GLP-1R agonist: activates the human GLP-1 receptor | 380,000 compounds, 0.007% hits | P43220 | Potency, µM (doses to about 45.6 µM), usual class: activators | HEK293 GLP-1R CRE-luciferase, luminescence, 4-6 h; cells express a hypersensitive GLP-1R form
Numbers stand for hits. Compounds with a hit are over-represented: about 3.7% of the library has one in this group of screens. Calls follow the shape of the dose curve; as a rule, active = well fitted curve in the direction sought with a large enough effect; inconclusive = small, poorly fitted or top-dose-only effect, or another doubt; inactive = no such curve, though single readings can be large; an effect the other way counts as inactive or inconclusive.

How did COc1cc(-c2cc(C)c3c(OC)ccc(OC)c3n2)cc2c1OCCN(C(=O)C(C)c1n[nH]c(=O)c3ccccc13)C2 (stereo not given) do in these assays?
ATXN viability: inactive

What do the screens show for `CCc1ccc(Nc2cc(C)nc3nc(Cc4ccc(Cl)cc4)nn23)cc1`?
ATXN viability: inconclusive; GLP1R inv ag: inactive; HepG2 viability: inactive; TGFb SMAD3 inh: 12.6µM; ATXN2 expr inh: inconclusive

What do the screens show for `CCOC(=O)CNC(c1ccccc1)c1cc(Br)ccc1NC(=O)OCC` (stereo not given)?
ATXN viability: inactive; GLP1R inv ag: inconclusive; HepG2 viability: inactive; TGFb SMAD3 inh: inactive; ATXN2 expr inh: inactive; GLP-1R agonist: inactive

Results for O=C(CSc1nnc(-c2ccc(O)cc2)o1)c1ccc(Br)cc1 ?
ATXN viability: inconclusive; GLP1R inv ag: 8.91µM; HepG2 viability: inactive; TGFb SMAD3 inh: inactive; ATXN2 expr inh: inactive

Results for Cc1cccc(N2C(=O)C3C4C=CC(CC4)C3C2=O)c1 (stereo not given) ?
ATXN viability: inactive; GLP1R inv ag: inactive; HepG2 viability: inactive; TGFb SMAD3 inh: inactive; GLP-1R agonist: inactive

Results for CC(=O)[C@@]1(O)Cc2c(O)c3c(c(O)c2[C@H](O[C@H]2C[C@H](N)[C@H](O)[C@H](C)O2)C1)C(=O)c1ccccc1C3=O ?
ATXN viability: inconclusive; HepG2 viability: inactive; TGFb SMAD3 inh: inactive; ATXN2 expr inh: inactive; GLP-1R agonist: inactive

What do the screens show for `OC(CNCCc1ccc(C(F)(F)F)cc1)COc1cccc2ccccc12` (stereo not given)?
ATXN viability: inconclusive; GLP1R inv ag: inconclusive; HepG2 viability: inactive; TGFb SMAD3 inh: inconclusive; GLP-1R agonist: inactive

Results for COC(=O)C1[C@H]2SC(C)(C)C(C(=O)OC)N2C(=O)N1Cc1ccccc1 (stereo not given in full) ?
HepG2 viability: inactive; TGFb SMAD3 inh: inactive

Results for O=C(N/N=C/c1ccc2c(c1)OCO2)c1cccs1 ?
ATXN viability: inactive; GLP1R inv ag: inactive; HepG2 viability: inactive; TGFb SMAD3 inh: inactive; ATXN2 expr inh: inactive; GLP-1R agonist: inactive

What do the screens show for `Cc1cc(C)cc(OCC(=O)Nc2nc3c(s2)CC(C(C)(C)C)CC3)c1` (stereo not given)?
ATXN viability: inactive; GLP1R inv ag: inconclusive; HepG2 viability: inactive; TGFb SMAD3 inh: inactive; ATXN2 expr inh: inactive

What do the screens show for `C#C[C@@]1(O)CC[C@@H]2[C@@H]3CCC4=CC(=O)CC[C@@H]4[C@H]3CC[C@]21C`?
ATXN viability: inactive

How did COCCCNC(=S)N1CCC(C(=O)c2ccc(Cl)cc2)CC1 do in these assays?
ATXN viability: inactive; GLP1R inv ag: 5.6µM; HepG2 viability: inactive; TGFb SMAD3 inh: inactive; ATXN2 expr inh: inactive; GLP-1R agonist: inactive

What do the screens show for `S=C(NCc1ccco1)Nc1cccc(Cl)c1`?
ATXN viability: inactive; GLP1R inv ag: 8.9µM; HepG2 viability: inactive; TGFb SMAD3 inh: inconclusive; ATXN2 expr inh: inactive; GLP-1R agonist: inactive

How did COc1ccc2c(c1)CCc1c(C(=O)NCc3ccc(Cl)cc3)noc1-2 do in these assays?
ATXN viability: inactive; GLP1R inv ag: inactive; HepG2 viability: inactive; TGFb SMAD3 inh: inactive; ATXN2 expr inh: inactive; GLP-1R agonist: inactive

How did N#Cc1c(NC(=O)c2ccccc2Cl)n(Cc2ccccc2)c2nc3ccccc3nc12 do in these assays?
ATXN viability: inactive; GLP1R inv ag: inconclusive; HepG2 viability: inactive; TGFb SMAD3 inh: 7.9µM; ATXN2 expr inh: inactive; GLP-1R agonist: inactive

What do the screens show for `Cc1cc(Br)cn2c(Cc3ccsc3)c(-c3cccc(Cl)c3)nc12`?
ATXN viability: inactive; GLP1R inv ag: inconclusive; HepG2 viability: inactive; TGFb SMAD3 inh: inactive; ATXN2 expr inh: inactive; GLP-1R agonist: inactive

What do the screens show for `CCC(C(=O)OCC(=O)Nc1cc(C)ccc1OC)c1ccccc1` (stereo not given)?
ATXN viability: inactive; GLP1R inv ag: 10µM; HepG2 viability: inactive; TGFb SMAD3 inh: inactive; ATXN2 expr inh: inactive; GLP-1R agonist: inactive

Results for CCN(Cc1ccccc1)S(=O)(=O)c1cc(C(=O)NC2CCCCCC2)ccc1OC ?
ATXN viability: inactive; GLP1R inv ag: 2.24µM; HepG2 viability: inactive; TGFb SMAD3 inh: inactive; ATXN2 expr inh: inactive; GLP-1R agonist: inactive

Results for CC(C)=CCCC(C)=CCCC(C)=CCCC(C)=CCCC(C)=CCCC(C)=CCCC(C)=CCCC(C)=CCCC(C)=CCO ?
ATXN2 expr inh: inactive

Results for Cc1ccc(Oc2ccc(C(F)(F)F)cc2[N+](=O)[O-])c([N+](=O)[O-])n1 ?
ATXN viability: inconclusive; GLP1R inv ag: inactive; HepG2 viability: 22.4µM; TGFb SMAD3 inh: inactive; ATXN2 expr inh: inactive; GLP-1R agonist: inactive

Results for COc1cccc(NC(=O)n2nc(N)cc2-c2ccc(Cl)cc2)c1 ?
ATXN viability: inconclusive; GLP1R inv ag: 10µM; HepG2 viability: inactive; TGFb SMAD3 inh: inconclusive; ATXN2 expr inh: inactive; GLP-1R agonist: inactive

What do the screens show for `COc1cc(OC)cc(C(=O)Nc2nc(CC(=O)NCc3ccccc3OC)cs2)c1`?
ATXN viability: inactive; GLP1R inv ag: 10µM; HepG2 viability: inactive; TGFb SMAD3 inh: inactive; ATXN2 expr inh: inactive; GLP-1R agonist: inactive

How did Cc1ccc(S(=O)(=O)N2CCC(=O)N(C(COCc3ccc(Cl)cc3)Cc3ccccc3)CC2)cc1 (stereo not given) do in these assays?
ATXN viability: inactive; GLP1R inv ag: 11µM; HepG2 viability: inactive; TGFb SMAD3 inh: inactive; ATXN2 expr inh: inactive; GLP-1R agonist: inactive

What do the screens show for `CC(C)C[C@H](NC(=O)c1nc[nH]c1C(=O)NCC(=O)OCc1ccccc1)C(=O)OCc1ccccc1`?
ATXN viability: inactive; GLP1R inv ag: inactive; HepG2 viability: inactive; TGFb SMAD3 inh: inconclusive; ATXN2 expr inh: inactive; GLP-1R agonist: inactive

Results for Cc1cccc(C(=O)Nc2ccc(S(=O)(=O)N3CCC(c4nc5ccccc5s4)CC3)cc2)c1 ?
GLP1R inv ag: inactive; HepG2 viability: inactive; TGFb SMAD3 inh: inactive

How did CN1CCN(C2Cc3cc(F)ccc3Sc3ccc(Cl)cc32)CC1 (stereo not given) do in these assays?
ATXN viability: inconclusive; GLP1R inv ag: inconclusive; HepG2 viability: inactive; TGFb SMAD3 inh: 32µM; GLP-1R agonist: inactive

What do the screens show for `Cc1ccc(S(=O)(=O)N2c3cc(C)ccc3OCC2C(C)(C)C)cc1` (stereo not given)?
ATXN viability: inactive; GLP1R inv ag: 5µM; HepG2 viability: inactive; TGFb SMAD3 inh: inactive; ATXN2 expr inh: inactive; GLP-1R agonist: inactive

What do the screens show for `OC[C@@H]1O[C@](CO)(O[C@H]2O[C@H](CO)[C@@H](O)[C@H](O)[C@H]2O)[C@H](O)[C@H]1O`?
GLP-1R agonist: inactive

What do the screens show for `Cc1ccc(NC(=S)NCCSc2ccc(Cl)cc2)c(C)c1`?
ATXN viability: inactive; GLP1R inv ag: 10µM; HepG2 viability: inactive; TGFb SMAD3 inh: inactive; ATXN2 expr inh: inactive; GLP-1R agonist: inactive
